Pf growth 96h – inhibits malaria parasite growth, 96 h; P. falciparum luciferase reporter growth, 96 h; Potency, µM (doses to about 28.7 µM), actives largely listed as inhibitors; 320,000 tested, 6.9% active; AID 504834
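Delayed-death screen, second-generation endpoint: infected erythrocytes, 2% hematocrit, 0.05% parasitemia final; 96 hours at 37 C, 5% CO2; luciferase detection reagent; luminescence decrease equals reduced growth.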
Pf growth 48h – P. falciparum growth inhibition at 48 hours (one generation); P. falciparum luciferase growth in erythrocytes, 48 h; Potency, µM (titrated, usually from 28.7 µM), hits mostly inhibitors; 310,000 tested, 5.9% active
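Erythrocytes infected with P. falciparum carrying an integrated firefly luciferase reporter (2% hematocrit, 0.1% parasitemia final) were exposed to compounds in RPMI 1640 with 0.5% Albumax at 37 C, 5% CO2. Growth inhibition was scored as reduced luminescence.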
Cycloheximide cs – counter-screen hit for Shiga toxin inhibitors, cycloheximide; 300,000 tested, 12% active; cell reporter, cycloheximide protein synthesis inhibition counterscreen; max response, %; in the data active = max response mostly above about 13%, no sharp cut-off; inactive = mostly below about 14%; also: read at 38.3 µM for the half of the compounds with a filed dose
Shiga inhibitor – Shiga toxin inhibition; AID 2315; Vero cells, Shiga toxin protein synthesis inhibition reporter; inhibition, % at 38.7 µM; 290,000 tested, 9.2% active; in the data active = inhibition mostly above about 28%, no sharp cut-off; inactive = mostly below about 43%
NS1 function inh – influenza NS1 inhibition | AID 2326 | Potency, µM (titrated, usually from 46.1 µM) | 270,000 tested, 0.4% active; calls by dose curve; also: actives are rising curves; nearly all actives have a fitted effect of over 50% in size
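OD600 was taken as the measure of yeast growth restored by compound in an NS1-expressing S. cerevisiae strain. Cells had been washed out of glucose medium and diluted 1:100 into galactose -URA medium, pH 6.0.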
Each line names hits and unclear results; the compound was inactive in the other large screens. Rows were chosen to be rich in hits. Some 21% of all compounds tested hit in one or more screens of this group. Unless noted, calls follow the shape of the dose curve; as a rule, active = well fitted inhibition curve with a large enough effect; inconclusive = small, poorly fitted or top-dose-only effect, or another doubt; inactive = no such curve, though single readings can be large or run the other way.

CCOC(=O)c1sc2nc(SCC(=O)NCc3ccco3)n(Cc3ccccc3)c(=O)c2c1C	none
CC(C)Oc1ccccc1C1Nc2ccccc2C(=O)N1c1ccc2c(c1)OCCO2 (configuration not stated)	Cycloheximide cs 54.0, Shiga inhibitor 71.1 (no result: Pf growth 96h)
O=C(N/N=C/c1cc(Br)ccc1O)c1ccncc1	Pf growth 96h 1.7µM, Pf growth 48h 2.6µM
COc1ccc(C(=O)NN/C(C)=C/C(=O)C(F)(F)C(F)(F)C(F)(F)F)cc1	Pf growth 96h inconclusive, Cycloheximide cs 21.9, Shiga inhibitor 43.7
COc1ccc(OC)c(N=c2oc3cc(O)ccc3cc2C(N)=O)c1	Pf growth 96h 13.1µM, NS1 function inh inconclusive
COc1cc(SC)ccc1C(=O)Nc1c(C)cccc1C	Pf growth 96h inconclusive, Pf growth 48h inconclusive, Cycloheximide cs 13
Cc1cc(C)cc(-n2ncc3c2CCCC3NC(=O)c2ccccc2N2CCOCC2)c1 (configuration not stated)	Pf growth 48h inconclusive
CC(=O)Nc1ccc(S(=O)(=O)N2CCN(CCN3CCOCC3)CC2)cc1Cl	Pf growth 48h 2.08µM
O=C(c1cc(-c2ccc(Cl)cc2)on1)N1CCN(c2ccc(F)cc2)CC1	Pf growth 96h inconclusive
COc1ccc(S(=O)(=O)Nc2ccccc2C(=O)NCc2ccco2)cc1Br	none
O=C(c1cccc(Cl)c1)N1CCC(=O)N(C(COCc2cccc(Cl)c2)Cc2ccccc2)CC1 (configuration not stated)	Pf growth 96h 13.1µM, Pf growth 48h inconclusive
COC(=O)c1ccc(NC(=O)C(=O)N2CCN(C(=S)Nc3ccc(C)cc3)CC2)cc1	Pf growth 96h 0.37µM
CCCCC(CC(O)COCCC)c1n[nH]c(=S)n1-c1ccccc1 (configuration not stated)	none
COc1ccc([N+](=O)[O-])cc1NC(=O)c1ccc(-n2nc(C)cc2C)cc1	none (no result: NS1 function inh)
CCOC(=O)N/N=C/c1ccccc1OCc1ccc(Cl)cc1	Pf growth 96h 2.08µM, Pf growth 48h 2.94µM, Cycloheximide cs 34.3, Shiga inhibitor 50.3
Cc1ccccc1N1CCN(C2CCCN(C(=O)CCC3(C)CC3)C2)CC1 (configuration not stated)	Pf growth 96h inconclusive
CCN(C(=O)c1cc(S(=O)(=O)N2CCc3ccccc32)cn1C)c1ccccc1	none
CC(NC(=O)c1ccc(N(C)C)c([N+](=O)[O-])c1)c1ccc(-n2ccnc2)cc1 (configuration not stated)	Pf growth 96h inconclusive
CCCCN1C(=S)NC[C@@H]1Cc1cccc2ccccc12	Pf growth 96h inconclusive, Cycloheximide cs 18, Shiga inhibitor 60
FC(F)(F)c1ccccc1NC(=S)NN=C1CCCCCC1	Pf growth 96h inconclusive, Pf growth 48h inconclusive, Cycloheximide cs 32.9
CN1C(=O)CSc2ccc(NC(=O)N3CCC(N4CCCCC4)CC3)cc21	Pf growth 96h 12µM (no result: Pf growth 48h)
S=C(NCc1ccccc1)NCc1ccccn1	none
CS(=O)(=O)c1ccc2nc(NC(=O)c3ccc(S(=O)(=O)NCC4CCCO4)cc3)sc2c1 (configuration not stated)	Pf growth 48h inconclusive (no result: NS1 function inh)
Cc1nn(C(C)C(=O)NCc2ccco2)c(=O)c2nn(-c3ccccc3)c(C)c12 (configuration not stated)	Pf growth 96h inconclusive
CC(=O)c1ccc(OCC(O)Cn2nnc3ccccc32)cc1 (configuration not stated)	Pf growth 48h 7.4µM, Cycloheximide cs 39
Cc1ccc(S(=O)(=O)/C(C#N)=C/c2c[nH]c3ccccc23)cc1	none (no result: Pf growth 96h)
Cc1cccc(C)c1NC(=O)[C@@]1(CC(=O)O)CC(/C=C/c2ccccc2)=NO1	none
CC(C)n1c(=O)c(C=Nc2ccc(Cl)cc2)c(O)n(Cc2ccco2)c1=O	Pf growth 96h 1µM, Pf growth 48h 10µM
CCCCC(=O)NC1=NC(=O)C(C)(C)S1	none (no result: Pf growth 96h)
COc1ccc(C(=S)N2CCCC2)cc1C	none
COc1ccc(NC2CCCN(C(=O)Cn3ccc(C)n3)C2)cc1OC (configuration not stated)	Pf growth 96h 5.2µM

Screening data from PubChem.
